Assay [1] is described as follows: Nuclear factor erythroid 2-related factor 2/antioxidant responsive element (Nrf2/ARE) small molecule agonists: luciferase reporter gene qHTS assay in human keratinocytes (AID 1919969). Further: nearly all actives have a fitted effect of over 35% in size. Further: potency means the concentration at half of the fitted maximal effect. For orientation: A reporter such as luciferase makes a cellular process visible.
Assay [2] has as its target Gonadotropin-releasing hormone receptor (Homo sapiens) (UniProt P30968). Put plainly: Human gonadotropin-releasing hormone receptor (GnRHR) small molecule agonists, calcium flux assay in GnRHR-HEK293 cells (AID 1920063). Further: nearly all actives have a fitted effect of over 35% in size. The method, boiled down:
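Intracellular calcium rise is the read-out: engineered human GnRHR HEK293 cells, dye-loaded, are exposed to DMSO-dissolved compounds and fluorescence at Ex/Em 480/540 is tracked for 3 min.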
In general terms: A change in cytosolic calcium serves as a functional read-out for many receptors and channels.

Assay [3] is described as follows: p53 small molecule agonists, cell-based qHTS assay with human liver microsomes (AID 1963577). The gist of the method: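 In this qHTS, p53 response-element beta-lactamase cells receive test compound together with a microsome/NADPH activating system (0.5 mg/mL final each) and are incubated 16 h at 37 C before LiveBLAzer fluorescence detection.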
(Quantitative high-throughput screening tests each substance at several concentrations.)

A short description of assay [4]: p53 small molecule agonists, cell-based qHTS assay with human liver microsomes: qHTS cell viability counter screen (AID 1963579). Further: nearly all actives have a fitted effect of over 45% in size. The gist of the method: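 Metabolically activated exposure: compounds, human liver microsomes and NADPH (0.5 mg/mL final apiece) were added to p53RE-bla cells seeded 5 h earlier, left 16 h at 37 C, and then assessed for viability by CellTiter-Glo luminescence.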

Assay [5] can be described thus: p53 small molecule agonists, cell-based qHTS assay with rat liver microsomes: qHTS cell viability counter screen (AID 1963580). Further: nearly all actives have a fitted effect of over 45% in size. The method, boiled down: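 Cytotoxicity counter screen: intracellular ATP measured by CellTiter-Glo luminescence in the same wells as the beta-lactamase reporter read, on HCT-116 p53RE-bla cells exposed 16 h at 37 C to compounds with rat liver microsomes and NADPH, each 0.5 mg/mL final.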

Assay [6] is described as follows: p53 small molecule agonists, cell-based qHTS assay: qHTS cell viability counter screen (AID 1963581). Further: nearly all actives have a fitted effect of over 45% in size. The method, boiled down: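 Luminescence from CellTiter-Glo, reflecting ATP content, serves as the cytotoxicity measure; it is taken after the 2 h reporter substrate step in HCT-116 p53RE-bla cells dosed for 16 h at 37 C.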
Assay [7] is described as follows: p53 small molecule agonists, cell-based qHTS assay (AID 1963582; active means well fitted activation curve with a large enough effect in the signal ratio in the repeat runs, not every such curve was filed as active; the % refers to the signal ratio). The method, boiled down:
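After plating, p53RE-bla cells sat 5 h in the incubator; compounds or DMSO vehicle were pinned in; a 16 h incubation at 37 C followed; FRET substrate was added and, 2 h later at RT, fluorescence was measured.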

The target of assay [8] is 5-hydroxytryptamine receptor 2A (Homo sapiens) (UniProt P28223). Put plainly: 5-hydroxytryptamine receptor 2A (HTR2A) small molecule antagonists, cell-based qHTS assay (AID 1963586). Further: nearly all actives have a fitted effect of over 45% in size. The method, boiled down: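 CHO cells stably expressing human HTR2A were plated for 18 h at 37 C, then loaded with calcium dye for 1 h. Compounds were preincubated 5 min at room temperature before DOI (4 nM solution) was added. Kinetic fluorescence was read for 3 min.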

Assay [9] shares this target. Put plainly: 5-hydroxytryptamine receptor 2A (HTR2A) small molecule agonists, cell-based qHTS assay (AID 1963587). Further: nearly all actives have a fitted effect of over 30% in size. The method, boiled down: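 CHO cells stably expressing human HTR2A, plated 18 h, loaded with calcium dye 1 h at 37 C. Agonist mode: compounds added and intracellular calcium fluorescence recorded kinetically for 2 min at 1 sec intervals.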
Assay [10] deals with Muscarinic acetylcholine receptor M1 (Homo sapiens) (UniProt P11229). Put plainly: Cholinergic receptor muscarinic 1 (CHRM1) small molecule agonists, cell-based qHTS assay (AID 1963589). Further: nearly all actives have a fitted effect of over 35% in size. The method, boiled down:
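Fluorescent calcium dye reports M1 activation in stably transfected CHO cells. Compounds, 15 concentrations, added after 1 h dye loading at 37 C; kinetic reading at 1 sec intervals.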

Assay [11] is described as follows: cAMP Responsive Elements (CRE) small molecule agonists, cell-based qHTS assay (AID 1963590). The method, boiled down: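 Compound exposure lasted 3 h at 37 C/5% CO2 in CRE-bla HEK 293T cells grown in assay medium with 10% dialyzed FBS and 25 mM HEPES. Reporter signal came from LiveBLAzer B/G FRET substrate, 2 h, room temperature.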
Assay [12] in a line: cAMP Responsive Elements (CRE) small molecule antagonists, cell-based qHTS assay (AID 1963591; active means well fitted inhibition curve with a large enough effect in the signal ratio in the repeat runs, not every such curve was filed as active; the % refers to the signal ratio). The gist of the method: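 Stimulation used NKH477 at a final 0.25 uM for 3 h in compound-treated CRE-bla HEK293T cells, seeded 18 h beforehand. Reporter activity was measured with LiveBLAzer B/G FRET substrate after 2 h at room temperature.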
In assay [13] the target is Beta-2 adrenergic receptor (Homo sapiens) (UniProt P07550). The experiment in a line: Adrenergic beta2 receptor (ADRB2) small molecule antagonists, cell-based qHTS assay (AID 1963592). Further: series mostly up to about 92 µM; nearly all actives have a fitted effect of over 50% in size. The method, boiled down:
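Assay format: CHO-ADRB2 cells, 18-20hr seeding at 37C/5% CO2, then compound plus 1nM isoproterenol agonist mix for 0.5hr RT. Homogeneous time-resolved fluorescence cAMP detection after 1hr, expressed as 665/615 nm ratio.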

Assay [14] concerns the target D(2) dopamine receptor (Homo sapiens) (UniProt P14416). The experiment in a line: Dopamine D2 receptor (DRD2) small molecule agonists, cell-based qHTS assay (AID 1963594). Further: nearly all actives have a fitted effect of over 35% in size. The gist of the method:
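HEK293 cells stably expressing human DRD2, pre-treated with PDE inhibitor Ro20-1724 (0.1 mM final) and compound 10 min at room temperature, then stimulated with NKH477 (200nM […]) for 30 min. cAMP read by HTRF (665/620 nm).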

Assay [15] has the same target. Put plainly: Dopamine D2 receptor (DRD2) small molecule antagonists, cell-based qHTS assay (AID 1963595; active means well fitted inhibition curve with a large enough effect in the signal ratio in the repeat runs, with a control signal flat; the % refers to the signal ratio). The gist of the method:
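Antagonist mode in DRD2-HEK293 cells: after compound addition with 0.1 mM Ro20-1724, cells received quinpirole (12 nM) and NKH477 (200 nM) for 30 min at room temperature; HTRF cAMP read after 1 h detection.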

The target of assay [16] is KiSS-1 receptor (Homo sapiens) (UniProt Q969F8). Put plainly: Human kisspeptin (KISS1R) small molecule agonists, calcium flux assay in KISS1R-HEK293 cells (AID 1920064; active means well fitted activation curve with a large enough effect in the repeat runs). The gist of the method:
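Concentration-response testing used 15 concentrations in triplicate on human KISS1R-expressing HEK293 cells. Calcium-dependent fluorescence (Ex/Em 480/540) was followed kinetically for 3 min after compound transfer.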

Assay [17] is described as follows: G protein-coupled receptor (GPCR) small molecule agonists, calcium flux assay: HEK293 wild type cell line counter screen (AID 1920065). The gist of the method: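 Fluorescence intensity signals activation. After overnight (18 h) culture and a 1 h calcium dye load at 37 C, compounds are added by pin tool and the plate read at 480/540 nm for 3 min in 1 s steps.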

The target in assay [18] is Beta-2 adrenergic receptor (Homo sapiens) (UniProt P07550). Put plainly: Adrenergic beta2 receptor (ADRB2) small molecule agonists, cell-based qHTS assay (AID 1963593).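 Further: CHO cells stably overexpressing human ADRB2.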 The method, boiled down: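 CHO cells stably over-expressing ADRB2 were plated overnight at 37C, then dosed with compounds plus a stimulation mix containing 100uM IBMX and 25uM Ro-20-1724 for 0.5hr at room temperature. cAMP was measured by HTRF competition, 1hr.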

A short description of assay [19]: p53 small molecule agonists, cell-based qHTS assay with rat liver microsomes (AID 1963578). The method, boiled down: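 Agonist mode in p53RE-bla reporter cells, with compounds co-incubated 16 h at 37 C alongside 0.5 mg/mL rat liver microsomes and 0.5 mg/mL NADPH (final), followed by a 2 h LiveBLAzer detection step.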
Assay [20] concerns the target Muscarinic acetylcholine receptor M1 (Homo sapiens) (UniProt P11229). Put plainly: Cholinergic receptor muscarinic 1 (CHRM1) small molecule antagonists, cell-based qHTS assay (AID 1963588). Further: nearly all actives have a fitted effect of over 40% in size. The method, boiled down:
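Compounds were tested at 15 concentrations in three independent runs. Dye-loaded CHRM1-CHO cells were exposed 5 min at room temperature before stimulation by acetylcholine added at 50nM. Intracellular calcium was read kinetically on FDSS for 3 min.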

A number with no mark means an inactive call. Results filed as inconclusive are left out. The source made the active and inactive calls. Unless noted, the call rests on the fitted dose curve.

Chain of D(2) dopamine receptor (Homo sapiens) (P14416 whole entry, looked up): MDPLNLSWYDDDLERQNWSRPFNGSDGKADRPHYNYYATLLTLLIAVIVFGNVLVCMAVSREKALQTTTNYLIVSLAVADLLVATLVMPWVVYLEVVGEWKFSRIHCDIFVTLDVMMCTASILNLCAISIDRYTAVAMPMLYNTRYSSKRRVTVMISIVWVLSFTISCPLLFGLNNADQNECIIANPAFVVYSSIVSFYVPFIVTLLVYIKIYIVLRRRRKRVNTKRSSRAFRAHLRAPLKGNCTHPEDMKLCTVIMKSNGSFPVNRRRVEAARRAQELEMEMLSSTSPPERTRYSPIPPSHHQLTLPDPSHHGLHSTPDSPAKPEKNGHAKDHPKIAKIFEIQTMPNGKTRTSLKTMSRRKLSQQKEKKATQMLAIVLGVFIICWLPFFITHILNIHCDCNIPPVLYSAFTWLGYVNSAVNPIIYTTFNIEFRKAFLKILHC
Chain of KiSS-1 receptor (Homo sapiens) (Q969F8 whole entry, looked up): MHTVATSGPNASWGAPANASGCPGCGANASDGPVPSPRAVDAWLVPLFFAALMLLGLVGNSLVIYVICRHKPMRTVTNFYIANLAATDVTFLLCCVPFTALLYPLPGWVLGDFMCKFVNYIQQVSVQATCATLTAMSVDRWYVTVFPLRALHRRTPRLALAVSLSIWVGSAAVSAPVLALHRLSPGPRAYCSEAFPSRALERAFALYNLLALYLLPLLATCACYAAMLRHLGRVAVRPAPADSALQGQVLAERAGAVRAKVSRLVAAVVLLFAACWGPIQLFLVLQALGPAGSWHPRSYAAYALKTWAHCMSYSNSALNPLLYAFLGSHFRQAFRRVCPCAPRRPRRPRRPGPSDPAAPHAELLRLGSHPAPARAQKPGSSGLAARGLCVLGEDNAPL
Chain of Muscarinic acetylcholine receptor M1 (Homo sapiens) (P11229 whole entry, looked up): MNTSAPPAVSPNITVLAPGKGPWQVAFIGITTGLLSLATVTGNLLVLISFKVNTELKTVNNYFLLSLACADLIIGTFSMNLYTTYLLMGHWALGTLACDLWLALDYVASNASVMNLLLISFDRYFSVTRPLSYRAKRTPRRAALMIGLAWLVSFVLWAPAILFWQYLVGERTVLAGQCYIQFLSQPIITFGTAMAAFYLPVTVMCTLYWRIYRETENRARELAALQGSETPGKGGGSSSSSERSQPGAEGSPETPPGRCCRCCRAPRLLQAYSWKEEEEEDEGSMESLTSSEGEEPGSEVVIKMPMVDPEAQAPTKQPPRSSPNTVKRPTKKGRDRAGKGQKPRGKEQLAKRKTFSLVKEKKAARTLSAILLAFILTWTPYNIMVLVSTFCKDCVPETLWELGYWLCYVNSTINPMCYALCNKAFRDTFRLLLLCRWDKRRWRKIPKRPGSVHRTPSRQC
Chain of 5-hydroxytryptamine receptor 2A (Homo sapiens) (P28223 whole entry, looked up): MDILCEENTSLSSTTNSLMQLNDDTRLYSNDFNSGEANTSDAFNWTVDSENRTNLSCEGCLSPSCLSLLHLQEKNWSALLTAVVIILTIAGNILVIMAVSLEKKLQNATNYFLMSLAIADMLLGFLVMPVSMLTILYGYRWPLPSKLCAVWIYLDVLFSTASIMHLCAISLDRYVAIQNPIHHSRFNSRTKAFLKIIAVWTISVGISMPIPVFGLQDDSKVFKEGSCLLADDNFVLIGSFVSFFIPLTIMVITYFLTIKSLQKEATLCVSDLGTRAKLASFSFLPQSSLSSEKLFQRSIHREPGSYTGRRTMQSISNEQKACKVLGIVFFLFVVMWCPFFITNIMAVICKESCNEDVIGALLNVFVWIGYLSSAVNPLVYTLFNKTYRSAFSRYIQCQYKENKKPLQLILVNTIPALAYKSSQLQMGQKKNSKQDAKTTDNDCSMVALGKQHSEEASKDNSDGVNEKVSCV
Chain of Gonadotropin-releasing hormone receptor (Homo sapiens) (P30968 whole entry, looked up): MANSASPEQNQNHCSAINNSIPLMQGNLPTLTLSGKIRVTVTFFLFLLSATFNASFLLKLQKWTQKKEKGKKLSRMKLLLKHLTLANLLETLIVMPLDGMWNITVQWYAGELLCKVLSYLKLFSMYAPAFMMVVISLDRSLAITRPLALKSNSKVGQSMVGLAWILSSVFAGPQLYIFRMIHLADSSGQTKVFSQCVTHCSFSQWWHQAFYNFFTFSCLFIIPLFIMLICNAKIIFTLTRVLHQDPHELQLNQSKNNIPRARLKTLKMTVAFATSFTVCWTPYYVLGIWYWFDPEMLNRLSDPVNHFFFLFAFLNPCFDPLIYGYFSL
Chain of Beta-2 adrenergic receptor (Homo sapiens) (P07550 whole entry, looked up): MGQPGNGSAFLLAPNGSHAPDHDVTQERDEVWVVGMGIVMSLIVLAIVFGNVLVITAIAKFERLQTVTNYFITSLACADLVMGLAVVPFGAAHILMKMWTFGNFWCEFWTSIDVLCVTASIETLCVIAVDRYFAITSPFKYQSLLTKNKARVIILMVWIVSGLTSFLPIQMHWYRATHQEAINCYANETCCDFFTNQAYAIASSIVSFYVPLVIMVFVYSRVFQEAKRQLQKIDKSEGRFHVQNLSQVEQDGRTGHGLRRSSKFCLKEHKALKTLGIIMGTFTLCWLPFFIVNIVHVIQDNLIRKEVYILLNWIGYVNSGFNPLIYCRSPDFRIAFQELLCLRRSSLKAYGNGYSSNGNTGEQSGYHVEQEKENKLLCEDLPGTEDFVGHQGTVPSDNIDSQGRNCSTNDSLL

Consider `Nc1ccccc1S(=O)(=O)O`, for which the Potency result in [1], in [2], in assay [3], in [4], in assay [5] and in assay [6] was “inactive” throughout. In addition, the Potency result in assay [7], in assay [8], in assay [9], in [10], in assay [11] and in assay [12] was “inactive” throughout. Moreover, the Potency result in [13], in assay [14] and in [15] was “inactive” in each case.
As for `CC(=O)OCC(=O)[C@@]1(O)CC[C@H]2[C@@H]3CCC4=CC(=O)C=C[C@]4(C)[C@H]3[C@@H](O)C[C@@]21C`, the Potency result in [1], in assay [2], in assay [16], in [17], in assay [6] and in assay [8] was “inactive” each time. Also, the Potency result in assay [11], in assay [12], in [13], in [18], in assay [14] and in assay [15] was “inactive” each time.
For `C=C1[C@H]2CC[C@@H]3[C@H]2C(C)(C)CCC[C@]13C`, the Potency result in assay [1], in assay [16], in assay [17], in assay [3], in assay [19] and in assay [4] was “inactive” throughout. In addition, the Potency entry in assay [5], in assay [6], in [7], in [8], in assay [9] and in assay [20] was “inactive” throughout. The Potency entry in assay [10], in assay [11], in assay [12], in [13], in [18] and in assay [14] was “inactive” throughout. In [15], the Potency result was “inactive”.
For `CC/C=C/CCO`, the Potency entry in assay [1], in assay [2], in [17], in [3], in assay [19] and in [4] was “inactive” each time. For the same compound, the Potency result in assay [5], in assay [6], in assay [7], in assay [8], in [9] and in [20] was “inactive” throughout. For the same compound, the Potency entry in assay [10], in assay [12], in assay [13], in assay [18] and in [14] was “inactive” throughout.
As to `O=C(O)c1ccc(OCCCOc2ccc(C(=O)O)cc2)cc1`, the Potency result in assay [1], in assay [16], in assay [17], in assay [3], in assay [19] and in assay [4] was “inactive” in each case. Moreover, the Potency entry in assay [5], in assay [6], in [7], in assay [8], in assay [9] and in assay [20] was “inactive” in each case. For the same compound, the Potency entry in [10], in assay [11], in assay [12], in [13], in assay [18] and in assay [14] was “inactive” in each case. Further, the Potency result in assay [15] is “inactive”.
For `c1ccc2sc(SSN3CCOCC3)nc2c1`, in [1], the Potency was 24.3 µM (active). The Potency entry in assay [16], in assay [17], in [5], in assay [6], in [8] and in [10] was “inactive” in each case. In addition, the Potency result in assay [13], in assay [18], in assay [14] and in assay [15] was “inactive” throughout.
`CCN(C=O)CC`: the Potency result in assay [1], in [2], in [17], in assay [3], in [19] and in assay [4] was “inactive” in each case. Besides, the Potency result in [5], in [6], in assay [7], in assay [8], in assay [9] and in assay [20] was “inactive” in each case. The Potency entry in [10], in assay [11], in [12], in assay [13], in assay [18] and in assay [14] was “inactive” in each case. In addition, the Potency result in assay [15] was “inactive”.
For `CC(C)COC(=O)c1ccc(N)cc1`, the Potency result in assay [1], in assay [16], in assay [17], in assay [3], in [19] and in [4] was “inactive” in each case. Further, the Potency result in assay [5], in assay [6], in assay [7], in assay [8], in [9] and in assay [20] was “inactive” each time. The Potency entry in assay [10], in assay [11], in [12], in assay [13], in [14] and in assay [15] was “inactive” each time.
